Laboratory results as given in PubChem BioAssay (NCATS).
Where “and” joins values, the source holds several entries; their conditions need not be identical. Equal values may be shown once. Inconclusive results are not listed. Calls of active or inactive are those of the source. Unless noted, calls come from the whole dose curve; as a rule, active = well fitted curve in the direction sought with a large enough effect; inconclusive = small, poorly fitted or top-dose-only effect, or another doubt; inactive = no such curve, though single readings can be large; an effect the other way counts as inactive or inconclusive.

Columns and labels:
MKL-2 = assay: qHTS assay to identify novel small-molecules to repurpose for Merkel cell carcinoma treatment (AID 1296009); settings: MCC and control cell lines, CellTiter-Glo viability, 72 h; series mostly up to 46 µM; note: nearly all actives have a fitted effect of over 60% in size; for activity change, negative = cytotoxicity: % is set by controls: 0 for no effect and ±100 for the full control effect
Summary of the method: (§1)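 Cell viability measured by CellTiter-Glo following 72 hr compound treatment at 37 degree celsius, with NPC and MIPE libraries tested in 8- and 11-point concentration series.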

NIH3T3 = assay: as above; settings: MCC and control cell lines, CellTiter-Glo viability, 72 h; at 44.8 µM (top of the series) unless noted
Summary of the method: as §1

UISO = assay: as above; settings: MCC and control cell lines, CellTiter-Glo viability, 72 h; series mostly up to 46 µM
Summary of the method: as §1

WaGa = assay: as above; settings: MCC and control cell lines, CellTiter-Glo viability, 72 h; series mostly up to 46 µM
Summary of the method: as §1

C33A = assay: Primary qHTS to identify gynecologic anti-cancer compounds using libraries of approved drugs and bioactive compounds (AID 1345084); settings: Gynecologic cancer cell panel viability, ATPlite luminescence, 48 h; series mostly up to 57.5 µM; note: % is set by controls: 0 for no effect and ±100 for the full control effect; nearly all actives have a fitted effect of over 55% in size
Summary of the method: (§2)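 Cells, 1,000 per well, plated 16 h, then exposed 48 h at 37 C to compounds. Viability by ATPlite luminescence after 15 min at room temperature.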

CAOV3 = assay: as above; settings: Gynecologic cancer cell panel viability, ATPlite luminescence, 48 h; series mostly up to 57.5 µM
Summary of the method: as §2

CASKI = assay: as above; settings: Gynecologic cancer cell panel viability, ATPlite luminescence, 48 h; series mostly up to 57.5 µM
Summary of the method: as §2

Es-2 = assay: as above; settings: Gynecologic cancer cell panel viability, ATPlite luminescence, 48 h; series mostly up to 57.5 µM
Summary of the method: as §2

HeLa = assay: as above; settings: Gynecologic cancer cell panel viability, ATPlite luminescence, 48 h; series mostly up to 57.5 µM
Summary of the method: as §2

Hek293T = assay: as above; settings: Gynecologic cancer cell panel viability, ATPlite luminescence, 48 h, control line for the selectivity index; series mostly up to 57.5 µM
Summary of the method: as §2

JEG-3 = assay: as above; settings: Gynecologic cancer cell panel viability, ATPlite luminescence, 48 h; series mostly up to 57.5 µM
Summary of the method: as §2

OV90 = assay: as above; settings: Gynecologic cancer cell panel viability, ATPlite luminescence, 48 h; series mostly up to 57.5 µM
Summary of the method: as §2

PA-1 = assay: as above; settings: Gynecologic cancer cell panel viability, ATPlite luminescence, 48 h; series mostly up to 57.5 µM
Summary of the method: as §2

SKOV3 = assay: as above; settings: Gynecologic cancer cell panel viability, ATPlite luminescence, 48 h; series mostly up to 57.5 µM
Summary of the method: as §2

Tov-21-G = assay: as above; settings: Gynecologic cancer cell panel viability, ATPlite luminescence, 48 h; series mostly up to 57.5 µM
Summary of the method: as §2

Tov112D = assay: as above; settings: Gynecologic cancer cell panel viability, ATPlite luminescence, 48 h; series mostly up to 57.5 µM
Summary of the method: as §2

[1] = Drug repurposing screens with cells derived from glioblastoma tumor samples (AID 1345199); settings: GBM patient neurospheres viability, ATP luminescence, 48 h; note: % is set by controls: 0 for no effect and ±100 for the full control effect; nearly all actives have a fitted effect of over 40% in size
Summary of the method: (§3)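 Primary testing used CD133+ neurospheres from four GBM patients, seven concentrations, 48 h exposure and ATP-based viability; confirmation added three slower-growing patient lines.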

astro = assay: as above; settings: viability, ATP luminescence, 48 h; series mostly up to 45.9 µM
Summary of the method: as §3

[2] = biological target: Nuclear receptor subfamily 1 group I member 2 (Rattus norvegicus) (UniProt Q9R1A7); assay: qHTS assay for small molecule activators of the rat pregnane X receptor (rPXR) signaling pathway (AID 651751; call rule not given here; note: 0% is about no effect); settings: rPXR reporter cells, luciferase (One-Glo), 24 h
Chain of Nuclear receptor subfamily 1 group I member 2 (Rattus norvegicus) (Q9R1A7 whole entry, looked up): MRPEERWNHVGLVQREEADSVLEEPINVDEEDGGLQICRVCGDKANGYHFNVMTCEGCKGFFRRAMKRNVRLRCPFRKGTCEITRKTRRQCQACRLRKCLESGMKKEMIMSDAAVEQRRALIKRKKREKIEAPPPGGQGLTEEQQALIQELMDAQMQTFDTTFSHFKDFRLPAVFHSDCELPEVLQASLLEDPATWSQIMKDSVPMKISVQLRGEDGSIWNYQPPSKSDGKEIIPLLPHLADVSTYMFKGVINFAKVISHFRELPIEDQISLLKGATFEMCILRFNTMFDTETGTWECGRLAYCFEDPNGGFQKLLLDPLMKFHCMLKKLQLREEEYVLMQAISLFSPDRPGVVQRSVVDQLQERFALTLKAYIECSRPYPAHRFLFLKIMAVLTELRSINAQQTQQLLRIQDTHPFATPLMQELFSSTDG

[3] = at 45.9 µM (top of the series), tumour line B
[4] = at 45.9 µM (top of the series), tumour line D
[5] = at 46.1 µM (top of the series), tumour line C
[6] = at 46 µM (top of the series), tumour line A

CO[C@@]1(NC(=O)Cc2cccs2)C(=O)N2C(C(=O)O)=C(COC(N)=O)CS[C@@H]21
inactive: Potency (MKL-2) | outcome (NIH3T3) | Potency (UISO) | Potency (WaGa) | Potency (C33A) | Potency (CAOV3) | Potency (CASKI) | Potency (Es-2) | Potency (HeLa) | Potency (Hek293T) | Potency (JEG-3) | Potency (OV90) | Potency (PA-1) | Potency (SKOV3) | Potency (Tov-21-G) | Potency (Tov112D) | activity, negative = cell killing [1, 3] 3.39% and 0.545% | activity, negative = cell killing [1, 4] -2.17% and -11.4% | activity, negative = cell killing [1, 5] -9.41% and -2.11% | Potency (astro)

O=C(O)/C=C\C(=O)O
inactive: Potency (MKL-2) | Potency (UISO) | Potency (WaGa) | Potency (C33A) | Potency (CAOV3) | Potency (CASKI) | Potency (Es-2) | Potency (HeLa) | Potency (Hek293T) | Potency (JEG-3) | Potency (OV90) | Potency (PA-1) | Potency (SKOV3) | Potency (Tov-21-G) | Potency (Tov112D) | max response [2] 4.35%

CC(C(=O)O)c1ccc2c(c1)[nH]c1ccc(Cl)cc12 (stereo not given)
inactive: Potency (MKL-2) | Potency (UISO) | Potency (WaGa) | Potency (C33A) | Potency (CASKI) | Potency (Es-2) | Potency (HeLa) | Potency (Hek293T) | Potency (JEG-3) | Potency (OV90) | Potency (PA-1) | Potency (SKOV3) | Potency (Tov-21-G) | Potency (Tov112D) | activity, negative = cell killing [1, 3] -6.45% | activity, negative = cell killing [1, 4] -15.7% | activity, negative = cell killing [1, 6] -16.3% | activity, negative = cell killing [1, 5] -19.6% | Potency (astro)

O=C(O)Cc1cccc(-c2cc(CCCCCCc3ccc(O[C@H]4O[C@H](CO)[C@@H](O)[C@H](O)[C@@H]4O)c(-c4cccc(CC(=O)O)c4)c3)ccc2O[C@H]2O[C@H](CO)[C@@H](O)[C@H](O)[C@@H]2O)c1
inactive: activity change, negative = cytotoxicity (MKL-2) 5.84% [at 0.597 µM] | activity change, negative = cytotoxicity (UISO) 19.7% [at 0.597 µM] | activity change, negative = cytotoxicity (WaGa) 8.43% [at 0.597 µM] | activity change, negative = cytotoxicity (C33A) -0.854% [at 0.462 µM] | activity change, negative = cytotoxicity (CASKI) -1.06% [at 0.462 µM] | activity change, negative = cytotoxicity (Es-2) 2.88% [at 0.462 µM] | activity change, negative = cytotoxicity (HeLa) 7.81% [at 0.462 µM] | activity change, negative = cytotoxicity (Hek293T) 0.655% [at 0.462 µM] | activity change, negative = cytotoxicity (JEG-3) 24.2% [at 0.462 µM] | activity change, negative = cytotoxicity (OV90) 11.3% [at 0.462 µM] | activity change, negative = cytotoxicity (PA-1) 22.2% [at 0.462 µM] | activity change, negative = cytotoxicity (Tov-21-G) 4.72% [at 0.462 µM] | activity change, negative = cytotoxicity (Tov112D) 13.8% [at 0.462 µM] | activity, negative = cell killing [1, 3] -15% | activity, negative = cell killing [1, 4] -11.6% | activity, negative = cell killing [1, 6] -35.4% | activity, negative = cell killing [1, 5] 0.695%

O=C(O)Cc1ccc(-c2ccccc2)cc1
inactive: Potency (MKL-2) | Potency (UISO) | Potency (WaGa) | Potency (C33A) | Potency (CASKI) | Potency (Es-2) | Potency (HeLa) | Potency (Hek293T) | Potency (JEG-3) | Potency (OV90) | Potency (PA-1) | Potency (SKOV3) | Potency (Tov-21-G) | Potency (Tov112D) | activity, negative = cell killing ([1]; at 20 µM (top of the series), tumour line C) 2.3% | activity, negative = cell killing ([1]; at 21.2 µM (top of the series), tumour line B) -5.31% | activity, negative = cell killing ([1]; at 21.2 µM (top of the series), tumour line D) -13.6% | activity, negative = cell killing ([1]; at 21.3 µM (top of the series), tumour line A) -23.3% | Potency (astro)

CC(=O)SCC(CC(=O)c1ccc(C)cc1)C(=O)O (stereo not given)
inactive: Potency (MKL-2) | Potency (UISO) | Potency (WaGa) | Potency (C33A) | Potency (CAOV3) | Potency (Es-2) | Potency (HeLa) | Potency (Hek293T) | Potency (JEG-3) | Potency (OV90) | Potency (Tov-21-G) | Potency (Tov112D) | activity, negative = cell killing [1, 3] -14.9% | activity, negative = cell killing [1, 4] -21.8% | activity, negative = cell killing [1, 5] 1.92%

CNC(=O)c1c(I)c(NC(=O)CCCCC(=O)Nc2c(I)c(C(=O)O)c(I)c(C(=O)NC)c2I)c(I)c(C(=O)O)c1I
inactive: Potency (MKL-2) | Potency (UISO) | Potency (WaGa) | Potency (C33A) | Potency (CASKI) | Potency (Es-2) | Potency (HeLa) | Potency (Hek293T) | Potency (JEG-3) | Potency (OV90) | Potency (PA-1) | Potency (SKOV3) | Potency (Tov-21-G) | Potency (Tov112D)
